Most compounds without a hit are left out; they make up all but 9.3% or so of the library.
SMN2 splice up: SMN2 splice variant enhancement. Potency, µM (series often up to 46.1 µM), usual class: activators. 210,000 tested, 2.8% active. HEK293 SMN2-luciferase splicing reporter, luminescence, 30-36 h; further: nearly all actives have a fitted effect of over 55% in size
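qHTS luciferase splicing reporter: luminescence rises when SMN2 exon 7 is included in transfected HEK293 cells. Compound exposure lasted 30-36 h at 37C, with 4.5 mM final sodium butyrate as control, followed by a ONE-Glo read.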
ELG1 DNA repair: ELG1-dependent DNA repair inhibition; HEK293T ELG1-luciferase reporter, luminescence, 16 h; DNA damage induced by 5-fluorouridine; Potency, µM (top dose mostly 46.1 µM), hits mostly inhibitors; 330,000 tested, 2.3% active; further: nearly all actives have a fitted effect of over 55% in size
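Luminescence from the luciferase reporter, measured 30 min after ONE-Glo reagent at room temperature, was the read-out. Beforehand, 2,000 cells per well were exposed for 16 hr at 37 °C to 5-fluorouridine together with compound or vehicle.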
ELG1 genotoxic: genotoxicity induction in ELG1-luciferase HEK293T cells. HEK293T ELG1-luciferase reporter, luminescence, 16 h. Potency, µM (doses to about 46 µM), actives largely listed as activators. 330,000 tested, 1.3% active; further: nearly all actives have a fitted effect of over 60% in size
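Quantitative HTS format in 1536-well plates. HEK293T ELG1-luciferase reporter cells receive test compound and are incubated 16 hr at 37 °C, 5% CO2; ONE-Glo added, 30 min room temperature, then luminescence read.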
NPC1 promoter act: activators of NPC1 promoter | Huh7 NPC1 promoter luciferase reporter, 24 h | Potency, µM (highest dose often 9.22 µM), actives largely listed as activators | 320,000 tested, 2.4% active | AID 485313; further: nearly all actives have a fitted effect of over 60% in size
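Stable NPC1-promoter luciferase Huh7 line; cpd (DMSO) 24 h, 37 °C, 5% CO2; Amplite luciferase reagent 10 min RT; luminescence readout. qHTS format.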
FLuc counter: firefly luciferase modulation, counter-screen for miR-21 project; P08659; purified FLuc, Km substrates, luminescence inhibition; Potency, µM (series often up to 57.5 µM), actives largely listed as inhibitors; 360,000 tested, 6.9% active; AID 588342; further: nearly all actives have a fitted effect of over 55% in size
Target sequence (P08659 whole entry, looked up): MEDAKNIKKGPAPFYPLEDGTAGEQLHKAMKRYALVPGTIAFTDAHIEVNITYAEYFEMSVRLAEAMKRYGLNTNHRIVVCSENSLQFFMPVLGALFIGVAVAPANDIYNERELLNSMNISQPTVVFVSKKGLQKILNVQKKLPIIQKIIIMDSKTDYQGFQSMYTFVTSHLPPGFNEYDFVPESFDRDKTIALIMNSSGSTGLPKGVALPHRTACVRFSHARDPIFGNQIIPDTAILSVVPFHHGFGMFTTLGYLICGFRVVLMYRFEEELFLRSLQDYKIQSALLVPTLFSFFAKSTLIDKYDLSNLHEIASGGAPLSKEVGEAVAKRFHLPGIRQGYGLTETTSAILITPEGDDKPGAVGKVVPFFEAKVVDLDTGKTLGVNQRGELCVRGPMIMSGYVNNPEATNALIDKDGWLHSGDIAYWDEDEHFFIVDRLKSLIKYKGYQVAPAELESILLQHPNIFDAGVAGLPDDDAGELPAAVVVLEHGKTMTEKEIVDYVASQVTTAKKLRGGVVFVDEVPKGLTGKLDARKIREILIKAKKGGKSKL
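Biochemical qHTS of compounds, final roughly 60 µM downward over six points, against 10 nM purified firefly luciferase using Km concentrations of substrates (10 uM D-luciferin, 10 uM ATP) in Tris acetate pH 7.5 buffer; luminescence output.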
Rab9 promoter act: activators of Rab9 promoter; AID 485297; Huh7 Rab9 promoter-luciferase reporter, luminescence, 24 h; 320,000 tested, 2.8% active; Potency, µM (top dose mostly 9.22 µM), hits mostly activators; further: nearly all actives have a fitted effect of over 60% in size
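Promoter activation is measured as luciferase luminescence in Huh7 cells stably transfected with a Rab9 promoter–luciferase construct, following 24 h compound exposure at 37 °C and 10 min reagent incubation at ambient temperature.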
A number is an active result; 0 = inactive; ? = inconclusive; - = no result shown; [ ] = another dose, or the depositor's remark. The call rests on the fitted dose curve; in most records, active means well fitted curve in the direction sought with a large enough effect; inconclusive means small, poorly fitted or top-dose-only effect, or another doubt; inactive means no such curve, though single readings can be large; an effect the other way counts as inactive or inconclusive.

SMILES | SMN2 splice up | ELG1 DNA repair | ELG1 genotoxic | NPC1 promoter act | FLuc counter | Rab9 promoter act
CCOC(=O)c1sc(Nc2ccc(C)cc2C)nc1C | 0 | 0 | 0 | 0 | ? | 0
CCOC(=O)Cc1csc(NC(=O)/C=C\c2ccccc2)n1 | 0 | ? | 0 | 0 | 5.36µM | 0
O=C(CSc1nnc(NC(=O)c2ccco2)s1)Nc1cccc(F)c1 | - | ? | ? | ? | 6.7µM | ?
Cc1ccccc1NC(=O)CNC(=O)c1ccc(C(F)(F)F)cc1 | 0 | ? | 0 | 0 | ? | 0
Cc1cc(C(=O)CN2C(=O)C(=O)N(CC(C)C)C2=O)c(C)n1-c1ccccc1F | 0 | ? | 0 | 0 | 17µM | 0
Cc1cc(C)c(C#N)c(SCC(=O)N2CCCCC2)n1 | 0 | 0 | 0 | 0 | 0 | 0
CN(C)c1ccc(/C=N/NC(=O)C(=O)N2CCCCCC2)cc1 | - | ? | 0 | 0 | 0 | 0
Cc1cccc(-c2noc(-c3ccccc3C(=O)NCC3CCCO3)n2)c1 (stereo unspecified) | 0 | ? | 0 | ? | 11µM | 0
O=C(COC(=O)c1ccco1)NCc1ccccc1Cl | 0 | 0 | 0 | 0 | 27µM | 0
CC1CCCCN1C(=O)CSc1nc2ccccc2nc1Cc1ccccc1 (stereo unspecified) | - | - | - | - | 0 | -
Cc1c(C(=O)OCC(=O)N2CC(C)CC(C)C2)oc2ccccc12 (stereo unspecified) | - | 0 | 0 | 0 | 0 | 0
Cc1cn2c(=O)cc(COc3cccc(NC(=O)c4ccc(C(C)(C)C)cc4)c3)nc2s1 | 0 | - | - | - | 1.2µM | -
O=C(CSc1nc2ccccc2o1)Nc1nc(-c2ccccc2)c(-c2ccccc2)s1 | 0 | ? | 0 | 0 | 0 | 0
FC(F)(F)c1cc(Cl)c2nc(-c3ccccc3)cn2c1 | 14µM | ? | ? | ? | 1.9µM | ?
CC(CS(=O)(=O)c1cccc2cccnc12)N1CCCCC1 (stereo unspecified) | - | 0 | 0 | 0 | 0 | 0
OCCNc1c2ccccc2nc2ccccc12 | - | 21µM | 0 | 0 | 0 | 0
CCOC(=O)CSc1nc(CC)nc2ccccc12 | 0 | 0 | 0 | 0 | 0 | 0
CCCCCCC#Cc1ccc2c(c1)COc1c3ccccc3nn1-2 | - | ? | 0 | 0.794µM | ? | 0.891µM
O=C(Cc1ccccc1[N+](=O)[O-])NCc1ccccc1Cl | ? | ? | ? | 3.5µM | 7.6µM | 2.8µM
Cc1ccc(C(=O)N2CCN(c3ccc(NC(=S)NC(=O)c4cccs4)cc3)CC2)cc1 | - | ? | 0 | 0 | 0 | 0
Cc1nn(-c2ccccc2)c(Cl)c1/C=N/Nc1nc2ccccc2[nH]1 | - | ? | 2.6µM | 0.56µM | 0.48µM | 0.45µM
CSCCC(NS(=O)(=O)c1ccccc1F)C(=O)NCc1cccs1 (stereo unspecified) | - | 0 | 0 | 0 | 0 | 0
CSc1cccc(NC(=O)CSc2ccc(C)cc2)c1 | 0 | ? | 0 | 0 | 0 | 0
CCCn1nnc(NC(=O)c2ccccc2Cl)n1 | 0 | ? | 0 | ? | ? | ?
CCc1ccc2[nH]c(C(=O)Nc3ccc(Br)c(C)n3)cc2c1 | - | ? | ? | 2.2µM | ? | 1.4µM
SMILES | SMN2 splice up | ELG1 DNA repair | ELG1 genotoxic | NPC1 promoter act | FLuc counter | Rab9 promoter act
Clc1ccc(/C=N/Nc2nnc(Cl)c3ccccc23)cc1 | 11.2µM | ? | ? | ? | ? | ?
COc1cccc(C(=O)Nc2ccccc2-c2ccccc2)c1 | - | 0 | 0 | 0 | ? | 0
COC(=O)c1cnn(-c2ccc(Cl)cc2)c1/C=N/NC(N)=S | - | 13µM | 0 | 0 | 0 | 0
C/C(=N\Nc1ncnc2sc(C)c(C)c12)c1ccccn1 | - | ? | ? | ? | 5.4µM | 0
Cc1csc2nc(-c3cccc(NC(=O)c4ccc(S(N)(=O)=O)cc4)c3)cn12 | - | - | - | - | 9.5µM | -
O=C(Nc1nnc(-c2ccccc2)s1)c1ccccc1O | - | ? | 0 | 1.8µM | 4.3µM | 2.5µM
O=C(c1ccc(CS(=O)Cc2ccc(Cl)cc2)o1)N1CCN(c2cccc(Cl)c2)CC1 (stereo unspecified) | - | ? | 0 | 0 | 0 | 0
CCCC(C(=O)NNC(=O)c1ccncc1)c1ccccc1 (stereo unspecified) | - | 0 | 0 | - | - | -
Cc1cccc(OCC(=O)Nc2ccc(N3CCN(C(=O)c4ccco4)CC3)cc2)c1C | 0 | 0 | 0 | 0 | 0 | 0
CCCCN(CCCC)S(=O)(=O)c1ccc(NC(=O)c2cccs2)cc1 | 0 | 23.1µM | 0 | 0 | 0 | 0
Oc1ccc(Nc2nc(-c3cccnc3)cs2)cc1 | - | ? | ? | 0 | 9.5µM | 0
COc1ccc(NC(=O)Cn2c(SCc3ccc(F)cc3)nc3cccnc32)cc1OC | - | - | - | - | 2.7µM | -
CC(=O)c1cccc(NC(=O)CN2CCc3cc4c(cc3C2C)OCCCO4)c1 (stereo unspecified) | - | 12µM | 0 | 0 | 0 | 0
Cc1sc2ncnc(SCC(=O)c3ccc(O)cc3O)c2c1C | - | 0 | 0 | 0 | 0 | 0
N/C(COc1ncn(-c2ccccc2)n1)=N\S(=O)(=O)c1ccc(Cl)cc1Cl | ? | 16µM | 0 | 0 | 0 | 0
O=S(=O)(Nc1cc(Cl)ccc1-n1cncn1)c1ccccc1Cl | - | 0 | 0 | 0 | 0 | 0
CN1CCN(NC(=O)c2ccc(F)cc2)CC1 | 0 | 0 | 0 | 0 | 0 | 0
Cc1cc(C(=O)O)ccc1-n1c(C)cc(/C=C(/C#N)C(=O)Nc2ccccc2)c1C | - | 0 | 0 | 0 | ? | 0
CCN=C1NN=C(c2ccc(C)cc2)CS1 | ? | ? | ? | ? | 1.1µM | ?
CCNC(=O)NC(=O)COC(=O)CCCSc1nc2ccccc2s1 | 0 | 0 | 0 | 0 | 19µM | 0
CC(C)C[C@@H](CSc1ccccc1)N1CCN(CC(C)C)CCC1=O | - | ? | ? | ? | 15µM | ?
CC1=NN(C(N)=S)C(=O)C1N=Nc1ccc(F)cc1 (stereo unspecified) | - | ? | 23µM | 2.5µM | 11µM | 3.5µM
Cc1cccc(C)c1NC(=O)c1c[nH]c2ccccc12 | - | ? | ? | ? | 12µM | 0[1.84 µM]
COc1ccc(CNc2cccc3[nH]c(C(F)(F)F)nc23)cc1 | - | ? | 0 | 0 | 0 | 0[1.84 µM]
O=C(CCNC(=O)c1ccccc1Cl)NN1C(=O)NC2(CCCCC2)C1=O | - | 0 | 0 | 0 | 0 | 0
SMILES | SMN2 splice up | ELG1 DNA repair | ELG1 genotoxic | NPC1 promoter act | FLuc counter | Rab9 promoter act
CCOC(=O)c1cccc(NC(=O)CSc2nc3ccccc3c(=O)n2CC)c1 | 0 | 0 | 0 | 0 | 0 | 0
COc1ccc(S(=O)(=O)N2CCN(c3ccc4nnc(-c5ccc(F)cc5)n4n3)CC2)cc1 | 0 | 18µM | 0 | 0 | 0 | 0
O=C(CN(Cc1ccccc1)C(=O)CNS(=O)(=O)c1ccccc1)NCc1ccco1 | - | 0 | 0 | 0 | 0 | 0
O=C1NC2(CCCCC2)C(=O)N1CCS(=O)(=O)Oc1ccc(Br)cc1 | 0 | ? | 0 | 0 | 0 | 0
O=C(CN1CCCC1)N/N=C/c1c(O)ccc2ccccc12 | - | 5.2µM | ? | 0 | 0 | 0
O=C(OCC1CC(c2ccccc2)=NO1)c1ccc(Br)cc1 (stereo unspecified) | ? | ? | 0 | 0 | 0 | 0
COc1ccc(C(=O)Nc2cc(C(F)(F)F)ccc2-n2cncn2)cc1 | 0 | 0 | 0 | 0 | 0 | 0
Cc1ccc(NC(=O)c2ccc3c(c2)NC(=O)CS3)nc1 | - | ? | 9.2µM | ? | ? | ?
